Out of some 5,500 compounds screened, about 2,000 (36%) were called active. Roughly 18% stayed inconclusive and do not appear here. Rule as the data show it: active = normalized growth mostly below about 0.91 (no sharp cut-off); inconclusive = no clear call, values can overlap the other calls; inactive = mostly above about 0.92. The list shows a part of the results.
Experiment: chemical genetic growth profiling, strain panel (AID 1159580);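 also: tested at 20 µM; growth read once vehicle control cultures reached saturation at 30 °C; 1 = growth at the plate median or of vehicle wells; lower values mean less growth of the strain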
Details: growth OD
[1] = S. cerevisiae deletion strains, locus YBL105C, strain PKC1, active compounds read low
[2] = S. cerevisiae deletion strains, locus YBR135W, strain CKS1, active compounds read low
[3] = S. cerevisiae deletion strains, locus YBR136W, strain MEC1, active compounds read low
[4] = S. cerevisiae deletion strains, locus YBR160W, strain CDC28, active compounds read low
[5] = S. cerevisiae deletion strains, locus YDL017W, strain CDC7, active compounds read low
[6] = S. cerevisiae deletion strains, locus YDL028C, strain MPS1, active compounds read low
[7] = S. cerevisiae deletion strains, locus YDL101C, strain DUN1, active compounds read low
[8] = S. cerevisiae deletion strains, locus YDL108W, strain KIN28, active compounds read low
[9] = S. cerevisiae deletion strains, locus YDL214C, strain PRR2, active compounds read low
[10] = S. cerevisiae deletion strains, locus YDR052C, strain DBF4, active compounds read low
[11] = S. cerevisiae deletion strains, locus YDR226W, strain ADK1, active compounds read low
[12] = S. cerevisiae deletion strains, locus YDR477W, strain SNF1, active compounds read low
[13] = S. cerevisiae deletion strains, locus YER123W, strain YCK3, active compounds read low
[14] = S. cerevisiae deletion strains, locus YER133W, strain GLC7, active compounds read low
[15] = S. cerevisiae deletion strains, locus YFR003C, strain YPI1, active compounds read low
[16] = S. cerevisiae deletion strains, locus YFR019W, strain FAB1, active compounds read low
[17] = S. cerevisiae deletion strains, locus YFR028C, strain CDC14, active compounds read low
[18] = S. cerevisiae deletion strains, locus YGR040W, strain KSS1, active compounds read low
[19] = S. cerevisiae deletion strains, locus YGR052W, strain FMP48, active compounds read low
[20] = S. cerevisiae deletion strains, locus YGR092W, strain DBF2, active compounds read low
[21] = S. cerevisiae deletion strains, locus YHR030C, strain SLT2, active compounds read low
[22] = S. cerevisiae deletion strains, locus YHR079C, strain IRE1, active compounds read low
[23] = S. cerevisiae deletion strains, locus YHR082C, strain KSP1, active compounds read low
[24] = S. cerevisiae deletion strains, locus YHR205W, strain SCH9, active compounds read low
[25] = S. cerevisiae deletion strains, locus YIL147C, strain SLN1, active compounds read low
[26] = S. cerevisiae deletion strains, locus YJL095W, strain BCK1, active compounds read low
[27] = S. cerevisiae deletion strains, locus YJL128C, strain PBS2, active compounds read low
[28] = S. cerevisiae deletion strains, locus YJL157C, strain FAR1, active compounds read low
[29] = S. cerevisiae deletion strains, locus YJR016C, strain ILV3, active compounds read low
[30] = S. cerevisiae deletion strains, locus YJR066W, strain TOR1 (second series), active compounds read low
[31] = S. cerevisiae deletion strains, locus YJR066W, strain TOR1, active compounds read low
[32] = S. cerevisiae deletion strains, locus YKL048C, strain ELM1, active compounds read low
[33] = S. cerevisiae deletion strains, locus YKL067W, strain YNK1, active compounds read low
[34] = S. cerevisiae deletion strains, locus YKL101W, strain HSL1, active compounds read low
[35] = S. cerevisiae deletion strains, locus YKL203C, strain TOR2, active compounds read low
[36] = S. cerevisiae deletion strains, locus YLR113W, strain HOG1, active compounds read low
[37] = S. cerevisiae deletion strains, locus YLR133W, strain CKI1, active compounds read low
[38] = S. cerevisiae deletion strains, locus YLR403W, strain SFP1, active compounds read low
[39] = S. cerevisiae deletion strains, locus YML070W, strain DAK1, active compounds read low
[40] = S. cerevisiae deletion strains, locus YMR205C, strain PFK2 (second series), active compounds read low
[41] = S. cerevisiae deletion strains, locus YNL006W, strain LST8, active compounds read low
[42] = S. cerevisiae deletion strains, locus YNL020C, strain ARK1, active compounds read low
[43] = S. cerevisiae deletion strains, locus YNL183C, strain NPR1, active compounds read low
[44] = S. cerevisiae deletion strains, locus YNL307C, strain MCK1 (second series), active compounds read low
[45] = S. cerevisiae deletion strains, locus YOL136C, strain PFK27, active compounds read low
[46] = S. cerevisiae deletion strains, locus YOR061W, strain CKA2, active compounds read low
[47] = S. cerevisiae deletion strains, locus YOR119C, strain RIO1, active compounds read low
[48] = S. cerevisiae deletion strains, locus YOR231W, strain MKK1, active compounds read low
[49] = S. cerevisiae deletion strains, locus YPL031C, strain PHO85, active compounds read low
[50] = S. cerevisiae deletion strains, locus YPL153C, strain RAD53, active compounds read low
[51] = S. cerevisiae deletion strains, locus YPL209C, strain IPL1, active compounds read low
[52] = S. cerevisiae deletion strains, locus YPL256C, strain CLN2, active compounds read low
[53] = S. cerevisiae deletion strains, locus YPR106W, strain ISR1, active compounds read low
[54] = S. cerevisiae deletion strains, locus YPR111W, strain DBF20, active compounds read low
[55] = S. cerevisiae deletion strains, locus YAL013W, strain DEP1, active compounds read low
[56] = S. cerevisiae deletion strains, locus YBR229C, strain ROT2, active compounds read low
[57] = S. cerevisiae deletion strains, locus YDR150W, strain NUM1, active compounds read low
[58] = S. cerevisiae deletion strains, locus YEL061C, strain CIN8, active compounds read low
[59] = S. cerevisiae deletion strains, locus YGR078C, strain PAC10, active compounds read low
[60] = S. cerevisiae deletion strains, locus YGR229C, strain SMI1, active compounds read low
[61] = S. cerevisiae deletion strains, locus YHR087W, strain rtc3, active compounds read low
[62] = S. cerevisiae deletion strains, locus YJL187C, strain SWE1, active compounds read low
[63] = S. cerevisiae deletion strains, locus YJR043C, strain POL32, active compounds read low
[64] = S. cerevisiae deletion strains, locus YJR075W, strain HOC1, active compounds read low
[65] = S. cerevisiae deletion strains, locus YLR039C, strain RIC1, active compounds read low
[66] = S. cerevisiae deletion strains, locus YLR058C, strain SHM2 (second series), active compounds read low
[67] = S. cerevisiae deletion strains, locus YLR085C, strain ARP6, active compounds read low
[68] = S. cerevisiae deletion strains, locus YLR262C, strain YPT6, active compounds read low
[69] = S. cerevisiae deletion strains, locus YML094W, strain GIM5, active compounds read low
[70] = S. cerevisiae deletion strains, locus YMR219W, strain ESC1, active compounds read low
[71] = S. cerevisiae deletion strains, locus YMR263W, strain SAP30, active compounds read low
[72] = S. cerevisiae deletion strains, locus YNL128W, strain TEP1, active compounds read low
[73] = S. cerevisiae deletion strains, locus YNL153C, strain GIM3, active compounds read low
[74] = S. cerevisiae deletion strains, locus YNL298W, strain CLA4 (second series), active compounds read low
[75] = S. cerevisiae deletion strains, locus YNL322C, strain KRE1, active compounds read low
[76] = S. cerevisiae deletion strains, locus YNR030W, strain Alg12, active compounds read low
[77] = S. cerevisiae deletion strains, locus YOL006C, strain TOP1, active compounds read low
[78] = S. cerevisiae deletion strains, locus YPL055C, strain LGE1, active compounds read low
[79] = S. cerevisiae deletion strains, locus YPL241C, strain CIN2, active compounds read low
[80] = S. cerevisiae deletion strains, locus YPR135W, strain CTF4, active compounds read low
[81] = S. cerevisiae strains, strain wild type, active compounds read low
[82] = S. cerevisiae deletion strains, locus YCL061C, strain MRC1, active compounds read low

Measured: normalized growth

CC(C)c1ccc(COC(=O)Nc2ccc(CSc3ccc(Cl)cc3)o2)cc1
inactive: S. cerevisiae deletion strains, locus YAR019C, strain CDC15, active compounds read low 0.99 | [1] 0.992 | [2] 0.983 | [3] 0.983 | [4] 0.989 | [5] 0.982 | [6] 0.985 | [7] 0.992 | [8] 0.985 | S. cerevisiae deletion strains, locus YDL132W, strain cdc53, active compounds read low 0.982 | [9] 0.934 | [10] 0.993 | S. cerevisiae deletion strains, locus YDR054C, strain cdc34, active compounds read low 0.972 | [11] 0.981 | [12] 0.929 | [13] 0.91 | [14] 0.925 | S. cerevisiae deletion strains, locus YFL009W, strain cdc4, active compounds read low 0.979 | S. cerevisiae deletion strains, locus YFL029C, strain CAK1, active compounds read low 0.983 | [15] 0.983 | [16] 0.935 | [17] 0.988 | [18] 0.923 | [19] 0.952 | [20] 0.921 | [21] 0.871 | [22] 0.886 | [23] 0.963 | [24] 0.82 | [25] 0.983 | [26] 0.855 | [27] 0.954 | [28] 0.907 | [29] 0.98 | [30] 0.9 | [31] 1.01 | [32] 0.953 | [33] 0.938 | [34] 0.953 | S. cerevisiae deletion strains, locus YKL193C, strain SDS22, active compounds read low 0.98 | [35] 0.976 | [36] 0.879 | [37] 0.928 | [38] 0.893 | [39] 0.912 | S. cerevisiae deletion strains, locus YMR001C, strain CDC5, active compounds read low 0.983 | [40] 0.928 | S. cerevisiae deletion strains, locus YMR277W, strain FCP1, active compounds read low 0.982 | [41] 0.988 | [42] 0.919 | S. cerevisiae deletion strains, locus YNL161W, strain CBK1, active compounds read low 0.98 | [43] 0.995 | S. cerevisiae deletion strains, locus YNL207W, strain RIO2, active compounds read low 0.982 | S. cerevisiae deletion strains, locus YNL222W, strain SSU72, active compounds read low 0.987 | [44] 0.933 | S. cerevisiae deletion strains, locus YOL078W, strain AVO1, active compounds read low 0.981 | [45] 0.92 | [46] 0.909 | [47] 0.983 | [48] 0.963 | S. cerevisiae deletion strains, locus YOR329C, strain SCD5, active compounds read low 0.986 | [49] 0.902 | [50] 0.912 | [51] 0.988 | [52] 0.923 | S. cerevisiae deletion strains, locus YPR025C, strain CCL1, active compounds read low 0.989 | [53] 0.983 | [54] 0.983 | S. cerevisiae deletion strains, strain NNK1, active compounds read low 0.987 | S. cerevisiae deletion strains, strain TSCII, active compounds read low 0.986

O=C(CSc1ccc(Cl)cc1)Nc1ccc(F)cc1
inactive: [7] 0.939 | [58] 0.942 | [62] 1 | S. cerevisiae deletion strains, locus YKL190W, strain CNB1, active compounds read low 0.934 | [65] 0.884 | [67] 0.79 | [68] 0.826 | [69] 0.875 | [71] 0.948 | [72] 0.968 | [73] 0.925 | [77] 0.78 | [81] 0.919
active: [55] 0.909 | [56] 0.908 | [57] 0.803 | [59] 0.888 | [60] 0.924 | [21] 0.679 | [61] 0.888 | [63] 0.916 | [64] 0.823 | [66] 0.909 | [70] 0.916 | [74] 0.808 | [75] 0.923 | [76] 0.807 | [78] 0.782 | [79] 0.849 | [80] 0.608

N/C(CCSc1ccc(Cl)cc1)=N/OC(=O)Nc1ccc(Cl)cc1
inactive: [1] 0.986 | [2] 0.984 | [3] 0.978 | [4] 0.978 | [5] 0.982 | [6] 0.986 | [8] 0.983 | [10] 0.982 | [11] 0.983 | [15] 0.981 | [17] 0.986 | [25] 0.986 | [27] 0.944 | [29] 0.981 | [51] 0.983 | [53] 0.976 | [54] 0.978
active: [9] 0.336 | [12] 0.273 | [13] 0.0987 | [14] 0.286 | [16] 0.108 | [18] 0.247 | [19] 0.118 | [20] 0.275 | [21] 0.104 | [22] 0.118 | [23] 0.114 | [24] 0.253 | [26] 0.111 | [28] 0.371 | [30] 0.0983 | [31] 0.114 | [32] 0.346 | [33] 0.377 | [34] 0.259 | [35] 0.14 | [36] 0.126 | [37] 0.377 | [38] 0.311 | [39] 0.103 | [40] 0.345 | [41] 0.697 | [42] 0.375 | [43] 0.122 | [44] 0.315 | [45] 0.125 | [46] 0.326 | [47] 0.133 | [48] 0.103 | [49] 0.142 | [50] 0.0978 | S. cerevisiae deletion strains, locus YPL204W, strain HRR25, active compounds read low 0.105 | [52] 0.118

COC(=O)CCCCCCCC(=O)Nc1ccc(Cl)cc1
inactive: [55] 0.999 | [56] 0.997 | [82] 0.998 | [7] 0.984 | [57] 0.896 | [58] 1 | [59] 0.997 | [60] 1.03 | [21] 0.999 | [61] 0.983 | [63] 1.01 | [64] 0.985 | [65] 1.01 | [66] 1.01 | [67] 1.01 | [68] 1.02 | [69] 0.975 | [70] 1.01 | [71] 1.01 | S. cerevisiae deletion strains, locus YMR307W, strain GAS1, active compounds read low 1.06 | [72] 1.02 | [73] 0.997 | [74] 1.01 | [75] 1 | [76] 0.997 | [78] 0.929 | [79] 0.991 | [80] 0.955 | [81] 1.02

O=C(CC1NCCN(Cc2ccccc2)C1=O)Nc1ccc(Cl)cc1 (stereo not given)
inactive: [55] 0.993 | [56] 0.995 | [82] 0.981 | [7] 0.968 | [57] 0.993 | [58] 1.01 | [59] 0.99 | [21] 0.955 | [61] 0.97 | [62] 1.01 | [63] 0.971 | [64] 1.02 | [65] 0.988 | [66] 0.998 | [67] 1.01 | [68] 0.994 | [69] 1.01 | [70] 1.01 | [72] 1 | [73] 0.981 | [74] 0.975 | [75] 0.996 | [76] 0.984 | [77] 0.993 | [78] 0.909 | [79] 1 | [80] 0.915

— PubChem BioAssay AID1159580 (chemical genetic matrix, 2015)
